Assay results from PubChem BioAssay (EPA / NIEHS).
Results filed as inconclusive are left out. The source made the active and inactive calls. How the source made its calls, unless noted: active means hit-call score of the fitted dose curve at least 0.9, where 1 is the maximum; inconclusive means response in the unintended direction; inactive means score below 0.9.

Tests used:
[1] = TOX21_p53_BLA_p2_viability: Viability Assessment in the Tox21 HCT-116 p53 Agonism Beta-lactamase Assay, Phase 2 (AID 2283591);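 further: compound exposure lasted 16 h at 37 °C; actives lower the ATP signal meaning cytotoxicity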
Method in brief: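 HCT116 p53-bla cells, 4000/well, dosed after 5 h plating (217-fold dilution of DMSO stocks) and incubated 16 h at 37C. Viability taken as cellular ATP by CellTiter-Glo luminescence after 30 min RT; signal loss marks cytotoxicity.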

[2] = TOX21_p53_BLA_p3_viability: Viability Assessment in the Tox21 HCT-116 p53 Agonism Beta-lactamase Assay, Phase 3 (AID 2283593);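 further: cells exposed to compound for 16 h before reading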
Method in brief: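 HCT116 cells, 4000/well, dosed 5 h after plating by pin transfer (217-fold dilution from DMSO stock) and incubated 16 h at 37C, 5% CO2. Viability read as ATP luminescence with CellTiter-Glo after 30 min at room temperature.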

[3] = molecular target: Cellular tumor antigen p53 (Homo sapiens) (UniProt P04637); experiment: TOX21_p53_BLA_p3_ratio: Tox21 HCT-116 p53 Agonism Beta-lactamase Assay, Ratio, Phase 3 (AID 2283596)
Method in brief: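 Cells were seeded at 4000/well, rested 5 h at 37C, then dosed with DMSO compound solutions (217-fold dilution) for 16 h. CCF4-AM substrate was loaded for 2 h at room temperature, and the 460/530 nm emission ratio was fitted for gain of signal versus DMSO.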

[4] = TOX21_p53_BLA_p5_viability: Viability Assessment in the Tox21 HCT-116 p53 Agonism Beta-lactamase Assay, Phase 5 (AID 2283600)
Method in brief: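 Here cell health was gauged by ATP levels in wells holding 4000 cells, each treated 16 h with DMSO-delivered compounds at 217-fold dilution; reduced luminescence marked toxicity.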

[5] = molecular target: Cellular tumor antigen p53 (Homo sapiens) (UniProt P04637); experiment: TOX21_p53_BLA_p5_ratio: Tox21 HCT-116 p53 Agonism Beta-lactamase Assay, Ratio, Phase 5 (AID 2283599)
Method in brief: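 HCT-116 p53-bla cells (4000/well) plated 5 h, dosed with compound (217-fold DMSO dilution) for 16 h at 37 C; CCF4-AM substrate 2 h at room temperature. Activity is the 460/530 nm emission ratio (405 nm excitation), fitted in gain-of-signal direction versus DMSO.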

[6] = molecular target: Cellular tumor antigen p53 (Homo sapiens) (UniProt P04637); experiment: TOX21_p53_BLA_p4_ratio: Tox21 HCT-116 p53 Agonism Beta-lactamase Assay, Ratio, Phase 4 (AID 2283601)
Method in brief: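 HCT-116 p53 beta-lactamase reporter cells (4000/well) preincubated 5 h, then compound (217-fold dilution of DMSO stock) for 16 h at 37C. CCF4-AM substrate added 2 h at room temperature; 460/530 nm emission ratio fitted upward versus DMSO.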

[7] = CCTE_Harrill_HTTr_Viability_MCF7: CCTE's 6-hour Cell Viability Assessment for the High-Throughput Transcriptomics (HTTr) Platform, in MCF-7 cells cultured in DMEM + 10% fetal bovine serum, Harrill Lab (AID 2284010; active means hit-call score of the fitted dose curve at least 0.9, where 1 is the maximum; inactive means score below 0.9)
Method in brief: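 Eight-point concentration series, six-hour exposure. Propidium iodide exclusion imaged to assess membrane integrity as a cytotoxicity readout; bidirectional fitting was done with DMSO as negative control and activity baseline.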

[8] = CCTE_Harrill_HTTr_Apoptosis_MCF7: CCTE's 6-hour Apoptosis Assessment for the High-Throughput Transcriptomics (HTTr) Platform, in MCF-7 cells cultured in DMEM + 10% fetal bovine serum, Harrill Lab (AID 2284011; active means hit-call score of the fitted dose curve at least 0.9, where 1 is the maximum; inactive means score below 0.9)
Method in brief: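 Apoptosis in MCF-7 cells grown in DMEM with 10% fetal bovine serum was scored after a six hour exposure by high content imaging of caspase-3/7 activation (CellEvent Caspase 3/7 Green), with DMSO serving as negative control and baseline.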

[9] = TOX21_p53_BLA_p4_viability: Viability Assessment in the Tox21 HCT-116 p53 Agonism Beta-lactamase Assay, Phase 4 (AID 2283597);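 further: hits lower the luminescence signal meaning cytotoxicity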
Method in brief: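 In this multiplexed secondary endpoint, HCT116 cells (4000 per well, compound at 5 h, 16 h treatment) received CellTiter-Glo after the beta-lactamase read. Luminescence after 30 min RT reflects ATP, and falling signal marks cytotoxicity.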

Measured: AC50

Cellular tumor antigen p53 (Homo sapiens), sequence (P04637 whole entry, looked up): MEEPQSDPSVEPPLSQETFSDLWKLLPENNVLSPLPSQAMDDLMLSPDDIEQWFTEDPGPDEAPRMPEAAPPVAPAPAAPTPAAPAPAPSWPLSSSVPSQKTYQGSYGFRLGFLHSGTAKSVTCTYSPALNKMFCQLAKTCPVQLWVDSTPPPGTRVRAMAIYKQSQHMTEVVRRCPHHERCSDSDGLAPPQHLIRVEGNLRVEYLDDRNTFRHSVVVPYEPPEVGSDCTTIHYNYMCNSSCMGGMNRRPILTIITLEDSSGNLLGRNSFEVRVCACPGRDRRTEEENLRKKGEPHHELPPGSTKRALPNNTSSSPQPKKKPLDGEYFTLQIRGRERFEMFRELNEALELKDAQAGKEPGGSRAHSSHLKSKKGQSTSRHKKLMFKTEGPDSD

[O]=[Mo](=[O])=[O]
inactive: [1] | [2] | [3] | [4]

C[C@@H]1C[C@H]2[C@@H]3CCC4=CC(=O)C=C[C@]4(C)[C@@]3(F)[C@@H](O)C[C@]2(C)[C@H]1C(=O)CO
inactive: [1] | [2] | [3] | [5]

CCOC(=O)Cn1c(=O)sc2cccc(Cl)c21
inactive: [1] | [2] | [3] | [4] | [6]

NS(=O)(=O)c1cc2c(cc1C(F)(F)F)NC(Cc1ccccc1)NS2(=O)=O (stereo unspecified)
not listed: [7] | [8] | [9]
inactive: all other assays above

CCCc1nn(C)c2c(=O)[nH]c(-c3cc(S(=O)(=O)N4CCN(C)CC4)ccc3OCC)nc12
inactive: [1] | [2] | [3] | [4]

COC(=O)[C@H]1[C@H]2C[C@@H]3c4[nH]c5cc(OC)ccc5c4CCN3C[C@H]2C[C@@H](OC(=O)COc2ccc(OC)cc2)[C@@H]1OC
not listed: [7] | [8] | [9]
inactive: all other assays above

COc1ccc([C@@H]2Sc3ccccc3N(CCN(C)C)C(=O)[C@@H]2OC(C)=O)cc1
active: [2] 38.8 µM | [3] 43.6 µM
not listed: [5] | [9]
inactive: all other assays above

CCOC(=O)[C@@H](N)CS
inactive: [1] | [2] | [3] | [4] | [6]

CC(=O)Oc1ccc([N+](=O)[O-])cc1CCl
inactive: [1] | [2] | [5]
active: [3] 73.1 µM

Nc1nc2c(c(=O)[nH]1)N(C=O)C(CNc1ccc(C(=O)N[C@@H](CCC(=O)O)C(=O)O)cc1)CN2 (stereo partly specified)
inactive: [1] | [2] | [3] | [5] | [6]

CC(C(O)c1ccc(O)cc1)N1CCC(Cc2ccccc2)CC1 (stereo unspecified)
inactive: [1] | [2] | [9] | [5]

O=C(O)/C=C/C(O)c1ccc(Cl)cc1 (stereo unspecified)
not listed: [3] | [7] | [8]
inactive: all other assays above

NC(Cc1ccc(Cl)cc1)C(=O)O (stereo unspecified)
inactive: [1] | [2] | [3] | [6]

NC(=O)CCCCC1CCSS1 (stereo unspecified)
inactive: [1] | [2] | [9] | [5]

CC(=O)SC[C@@H](Cc1ccccc1)C(=O)NCC(=O)OCc1ccccc1
not listed: [3] | [7] | [8]
inactive: all other assays above

O=[N+]([O-])c1ccc(F)cc1F
inactive: [1] | [2] | [9] | [5] | [4]

Oc1cc2c(cc1O)[C@H]1c3ccc(O)c(O)c3OC[C@@]1(O)C2
inactive: [1] | [2] | [9] | [5]

CCCC(=O)O[C@]1(C(=O)COC(C)=O)CC[C@H]2[C@@H]3C[C@H](F)C4=CC(=O)C=C[C@]4(C)[C@@]3(F)[C@@H](O)C[C@@]21C
inactive: [1] | [2] | [9] | [5] | [6]

Nc1c(CC(=O)O)cccc1C(=O)c1ccc(Br)cc1
not listed: [4] | [5] | [9]
inactive: all other assays above

CC(C)C(O)(c1ccc(OC(F)(F)F)cc1)c1cncnc1 (stereo unspecified)
not listed: [3] | [7] | [8]
inactive: all other assays above

c1ccc(CC2=NCCN2)cc1
inactive: [1] | [2] | [9] | [5]

CCN1CCOCC1
inactive: [1] | [2] | [9] | [5] | [4]

COC(=O)c1ccccc1C(=O)c1ccc(OCCN2CCCCC2)cc1
not listed: [3] | [7] | [8]
inactive: all other assays above

COC(OC)OC
inactive: [1] | [2] | [3] | [6]

CN(C)CCOC1=Cc2ccccc2Sc2ccc(Cl)cc21
active: [9] 35.4 µM
inactive: [1] | [2]

COC(=O)[C@H]1[C@H]2C[C@@H]3c4[nH]c5cc(OC)ccc5c4CCN3C[C@H]2C[C@H](OC)[C@@H]1OC
inactive: [1] | [2] | [9] | [5]

CC(C)CCOC(=O)c1ccc(N(C)C)cc1
not listed: [3] | [7] | [8]
inactive: all other assays above

CC(C)=CCCC(C)=CC=NO
inactive: [1] | [2] | [9]

OCCN(CCO)CCN(CCO)CCO
inactive: [1] | [2] | [9] | [5] | [4]

CCCCCCc1ccc(-c2ccc(C#N)cc2)cc1
inactive: [1] | [2] | [9]

C[C@H]1O[C@@H](O[C@H]2CC[C@@]3(C)[C@H](CC[C@@H]4[C@@H]3C[C@@H](O)[C@]3(C)[C@@H](C5=CC(=O)OC5)CC[C@]43O)C2)C[C@H](O)[C@@H]1O[C@H]1C[C@H](O)[C@H](O[C@H]2C[C@H](O)[C@H](O[C@@H]3O[C@H](CO)[C@@H](O)[C@H](O)[C@H]3O)[C@@H](C)O2)[C@@H](C)O1
active: [1] 0.284 µM | [2] 0.296 µM | [9] 0.337 µM

COc1ccc2[nH]c(S(=O)Cc3ncc(C)c(OC)c3C)nc2n1 (stereo unspecified)
inactive: [1] | [2] | [3] | [6]

CC(O)[C@@H]1NC(=O)[C@H](CCCCN)NC(=O)[C@@H](Cc2c[nH]c3ccccc23)NC(=O)[C@H](Cc2ccccc2)NC(=O)[C@@H](NC(=O)[C@H](N)Cc2ccccc2)CSSC[C@@H](C(=O)N[C@H](CO)[C@@H](C)O)NC1=O (stereo partly specified)
inactive: [1] | [2] | [9] | [5] | [4]

N#C[C@@H]1C[C@@H]2C[C@@H]2N1C(=O)[C@@H](N)C12CC3CC(CC(O)(C3)C1)C2
inactive: [1] | [2] | [9] | [5] | [6]

N#Cc1ccc(C(=O)O)cc1
not listed: [3] | [7] | [8]
inactive: all other assays above
